# According to PubChem BioAssay:
# Biological target: PEG-3 (UniProt Q6IN02)
# Experiment: Peg3 promoter luciferase inhibitors, potency, dose response, cell-based, HeLa, CREF/GAPDH counter-screen panel (AID 624167)
# Conditions: CREF/GAPDH counter-screens; HeLa PEG-Prom luciferase reporter, overnight, run 1, dose range 1, at 100 µM (top of the series) unless noted
# Sequence of PEG-3 (Q6IN02 whole entry, looked up): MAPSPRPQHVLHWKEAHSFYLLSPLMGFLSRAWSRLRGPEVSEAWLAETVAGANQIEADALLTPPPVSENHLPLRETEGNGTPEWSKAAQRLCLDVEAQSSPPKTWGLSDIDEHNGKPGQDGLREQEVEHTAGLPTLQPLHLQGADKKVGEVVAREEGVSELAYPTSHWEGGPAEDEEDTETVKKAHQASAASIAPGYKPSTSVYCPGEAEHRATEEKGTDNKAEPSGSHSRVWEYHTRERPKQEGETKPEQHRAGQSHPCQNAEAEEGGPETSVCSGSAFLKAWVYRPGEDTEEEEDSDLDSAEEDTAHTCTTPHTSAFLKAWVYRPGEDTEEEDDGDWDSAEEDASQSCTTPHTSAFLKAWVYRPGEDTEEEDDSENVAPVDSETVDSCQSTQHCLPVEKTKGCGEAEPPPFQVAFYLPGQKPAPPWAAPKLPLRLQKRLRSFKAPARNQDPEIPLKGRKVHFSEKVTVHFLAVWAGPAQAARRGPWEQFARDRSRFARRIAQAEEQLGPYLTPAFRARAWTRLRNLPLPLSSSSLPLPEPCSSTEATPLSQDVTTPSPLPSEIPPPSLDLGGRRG
row,Compound,inhibition [%]
1,COc1cccc(-c2sc3ccc(OC)cc3c2-c2ccc(OCCN(C)C)cc2)c1,94.3
2,CCCCCc1ccc(OCCCC[n+]2cccc(C)c2)c(CCCCC)c1,98.6
3,N#Cc1c(N)nc(SCc2ccncc2)c(C#N)c1-c1cccs1,94.6
4,Cc1ccc(CC2(OCCN(C)C)CCC(C(C)(C)C)CC2)cc1 (stereo not drawn),99.6
5,COc1ccc2nc3n(c(=O)c2c1)-c1cc2ccccc2cc1C(=O)NC3Cc1ccc(O)cc1 (stereo not drawn),86.9
6,Cc1ccc(C2(CCNCc3ccc(N(C)C)cc3)CCOC(C(C)C)C2)cc1 (stereo not drawn),99.6
7,CCN(CC)CCN1CCN(c2cncc(-c3ccc4ccccc4c3)n2)CC1,98.9
8,COc1ccc(-c2cc(-c3ccc(F)cc3)nc(N3CCN(C)CC3)n2)cc1,25.8
9,CCCc1ccc(C(=O)O/N=C(\N)c2ccccn2)cc1,99.7
10,O=C1NC(Cc2ccc(O)cc2)c2nc3ccc(F)cc3c(=O)n2-c2cc3ccccc3cc21 (stereo not drawn),100
11,O=C(/C=C/c1cc(Br)ccc1O)c1ccco1,102
12,CCOC(=O)c1c(NC(C)=O)sc2c(OCC(O)CNC(C)(C)C)c(Br)ccc12 (stereo not drawn),102
13,Cc1ccc(S(=O)(=O)CCSC(=N)N)cc1,101
14,CN1CCC(N(C)S(=O)(=O)c2ccc(NC(=O)COc3ccc(Br)cc3Cl)cc2)CC1,99.8
15,CCN(CC)CCNc1cccc2sc3ccccc3c(=O)c12,94.6
16,CC(=O)Nc1ccc(S(=O)(=O)N(Cc2cccnc2)Cc2cc3ccccc3[nH]c2=O)cc1,11.2
17,O=S(=O)(N[C@H]1C[C@@H](NS(=O)(=O)OCC(Cl)(Cl)Cl)C2CCCCC21)OCC(Cl)(Cl)Cl (stereo partly drawn),99.2
18,NCCCNc1nc(N)c([N+](=O)[O-])c(NC2CCCCC2)n1,96
19,COc1ccccc1NC(=S)NC1CCCCCCCCCCC1,48.3
20,c1cc2c3c(cccc3c1)NC1(CCC3(CC1)Nc1cccc4cccc(c14)N3)N2,97.7

row,Compound,inhibition [%]
1,Cc1ccc(S(=O)(=O)N(C)C)cc1NC(=O)c1cncc(Br)c1,82.4
2,CCc1ccc(NC(=O)CSc2nc3ccccc3c(=O)n2CCCN2CCC(C)CC2)cc1,99.2
3,COc1ccc(-c2cc(C(=O)N(C)Cc3cccc(OC)c3OC)c3ccccc3n2)cc1OC,72.4
4,CC(C)CC1C(=O)N(Cc2cn(CCC3OCCO3)nn2)CCS(=O)(=O)N1Cc1ccc(-c2ccc(F)cc2)cc1 (stereo not drawn),98.1
5,COc1ccc(CCNC(=O)c2cc3c(=O)n4ccccc4nc3n(C3CCCCC3)c2=N)cc1,102
6,Cc1ccc(-c2nc(C(Cl)Cl)c3ccccc3n2)cc1,96.2
7,COc1ccc(C2c3c(ncn(CCCN4CCOCC4)c3=N)Oc3ccc4ccccc4c32)cc1OC (stereo not drawn),102
8,CC1(C)CC(NCCN2CCN(C3=CC(=C(C#N)C#N)CC(C)(C)C3)CC2)=CC(=C(C#N)C#N)C1,19.6
9,CC1(C)CC(NC(=O)c2cccc(S(=O)(=O)N(Cc3ccccc3)c3ccccc3)c2)CC(C)(C)N1,101
10,COc1cc(CNC(C)(C)CO)cc(Br)c1OCc1ccc(Cl)cc1,99
11,Cc1cc(C)cc(NC(=O)Cn2c(=O)oc3cc(S(=O)(=O)N4CCC(C)CC4)ccc32)c1,19.2
12,c1ccc(-c2cc(-c3nc4ccccc4[nH]3)c3ccccc3n2)cc1,86.8
13,CC1=CC(C)[C@H](/C=N/n2c(=O)[nH]c3c([nH]c4ccc(Br)cc43)c2=O)C(C)C1 (stereo partly drawn),12.7
14,CN(C)CCCN1c2ccccc2Sc2ccc3ccccc3c21,94.6
15,O=C(C(=O)N(Cc1ccccc1)Cc1ccccc1)c1c(-c2ccccc2)[nH]c2ccccc12,20.8
16,COc1ccccc1N1CCN(C(=O)c2sc3ncnc(N4CCN(c5ccccn5)CC4)c3c2C)CC1,88.3
17,CCOC(=O)CN(C(=O)CSc1nnc2c(n1)[nH]c1ccc(F)cc12)c1ccccc1,99.9
18,COc1cc(N=Nc2c(O)c3ccccc3[nH]c2=O)c(OC)cc1N=Nc1ccccc1,-11.2
19,O=C(C=Cc1ccccn1)c1ccccc1,101

# Biological target: PEG-3 (UniProt Q6IN02)
# Experiment: as above
# Conditions: CREF/GAPDH counter-screens; HeLa PEG-Prom luciferase reporter, overnight, run 2, dose range 1, at 100 µM (top of the series) unless noted
row,Compound,inhibition
1,COc1cccc(-c2sc3ccc(OC)cc3c2-c2ccc(OCCN(C)C)cc2)c1,98.3%
2,CCCCCc1ccc(OCCCC[n+]2cccc(C)c2)c(CCCCC)c1,101%
3,N#Cc1c(N)nc(SCc2ccncc2)c(C#N)c1-c1cccs1,99.2%
4,Cc1ccc(CC2(OCCN(C)C)CCC(C(C)(C)C)CC2)cc1 (stereo not drawn),97.3%
5,COc1ccc2nc3n(c(=O)c2c1)-c1cc2ccccc2cc1C(=O)NC3Cc1ccc(O)cc1 (stereo not drawn),98.8%
6,Cc1ccc(C2(CCNCc3ccc(N(C)C)cc3)CCOC(C(C)C)C2)cc1 (stereo not drawn),101%
7,CCN(CC)CCN1CCN(c2cncc(-c3ccc4ccccc4c3)n2)CC1,102%
8,COc1ccc(-c2cc(-c3ccc(F)cc3)nc(N3CCN(C)CC3)n2)cc1,101%
9,CCCc1ccc(C(=O)O/N=C(\N)c2ccccn2)cc1,102%
10,O=C1NC(Cc2ccc(O)cc2)c2nc3ccc(F)cc3c(=O)n2-c2cc3ccccc3cc21 (stereo not drawn),95.8%
11,O=C(/C=C/c1cc(Br)ccc1O)c1ccco1,101%
12,CCOC(=O)c1c(NC(C)=O)sc2c(OCC(O)CNC(C)(C)C)c(Br)ccc12 (stereo not drawn),93.7%
13,Cc1ccc(S(=O)(=O)CCSC(=N)N)cc1,93.6%
14,CN1CCC(N(C)S(=O)(=O)c2ccc(NC(=O)COc3ccc(Br)cc3Cl)cc2)CC1,101%
15,CCN(CC)CCNc1cccc2sc3ccccc3c(=O)c12,95.9%
16,CC(=O)Nc1ccc(S(=O)(=O)N(Cc2cccnc2)Cc2cc3ccccc3[nH]c2=O)cc1,-18.5%
17,O=S(=O)(N[C@H]1C[C@@H](NS(=O)(=O)OCC(Cl)(Cl)Cl)C2CCCCC21)OCC(Cl)(Cl)Cl (stereo partly drawn),101%
18,NCCCNc1nc(N)c([N+](=O)[O-])c(NC2CCCCC2)n1,102%
19,COc1ccccc1NC(=S)NC1CCCCCCCCCCC1,"102% [run 2, dose range 1, at 50 µM]"
20,c1cc2c3c(cccc3c1)NC1(CCC3(CC1)Nc1cccc4cccc(c14)N3)N2,102%

row,Compound,inhibition
1,Cc1ccc(S(=O)(=O)N(C)C)cc1NC(=O)c1cncc(Br)c1,83.7%
2,CCc1ccc(NC(=O)CSc2nc3ccccc3c(=O)n2CCCN2CCC(C)CC2)cc1,101%
3,COc1ccc(-c2cc(C(=O)N(C)Cc3cccc(OC)c3OC)c3ccccc3n2)cc1OC,74.7%
4,CC(C)CC1C(=O)N(Cc2cn(CCC3OCCO3)nn2)CCS(=O)(=O)N1Cc1ccc(-c2ccc(F)cc2)cc1 (stereo not drawn),93.8%
5,COc1ccc(CCNC(=O)c2cc3c(=O)n4ccccc4nc3n(C3CCCCC3)c2=N)cc1,102%
6,Cc1ccc(-c2nc(C(Cl)Cl)c3ccccc3n2)cc1,97.4%
7,COc1ccc(C2c3c(ncn(CCCN4CCOCC4)c3=N)Oc3ccc4ccccc4c32)cc1OC (stereo not drawn),100%
8,CC1(C)CC(NCCN2CCN(C3=CC(=C(C#N)C#N)CC(C)(C)C3)CC2)=CC(=C(C#N)C#N)C1,44%
9,CC1(C)CC(NC(=O)c2cccc(S(=O)(=O)N(Cc3ccccc3)c3ccccc3)c2)CC(C)(C)N1,102%
10,COc1cc(CNC(C)(C)CO)cc(Br)c1OCc1ccc(Cl)cc1,98.9%
11,Cc1cc(C)cc(NC(=O)Cn2c(=O)oc3cc(S(=O)(=O)N4CCC(C)CC4)ccc32)c1,47.7%
12,c1ccc(-c2cc(-c3nc4ccccc4[nH]3)c3ccccc3n2)cc1,88.6%
13,CC1=CC(C)[C@H](/C=N/n2c(=O)[nH]c3c([nH]c4ccc(Br)cc43)c2=O)C(C)C1 (stereo partly drawn),"77.5% [run 2, dose range 1, at 12.5 µM]"
14,CN(C)CCCN1c2ccccc2Sc2ccc3ccccc3c21,98.6%
15,O=C(C(=O)N(Cc1ccccc1)Cc1ccccc1)c1c(-c2ccccc2)[nH]c2ccccc12,46.6%
16,COc1ccccc1N1CCN(C(=O)c2sc3ncnc(N4CCN(c5ccccn5)CC4)c3c2C)CC1,93.5%
17,CCOC(=O)CN(C(=O)CSc1nnc2c(n1)[nH]c1ccc(F)cc12)c1ccccc1,99.2%
18,COc1cc(N=Nc2c(O)c3ccccc3[nH]c2=O)c(OC)cc1N=Nc1ccccc1,-33.1%
19,O=C(C=Cc1ccccn1)c1ccccc1,101%
